# VP16 counter = inhibits Gal4-VP16 luciferase reporter, ROR gamma counter-screen. Drosophila S2 Gal4-VP16 UAS-luciferase, luminescence, 20 h. Potency, µM (highest dose often 53.6 µM), without a hit: at the highest dose activity, negative = inhibition, most hits filed as inhibitors. hit rate 3.5% among 310,000. AID 2546;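 note: Gal4-VP16 expression switched on by copper sulfate through the metallothionein promoter; % is set by controls: 0 for no effect and ±100 for the full control effect; nearly all actives have a fitted effect of over 50% in size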
# Sfp PPTase inh = blocks B. subtilis Sfp PPTase activity; Q9F4F7; Biochemical Sfp PPTase activity, qHTS; Potency, µM, for the others: largest response in the series, negative = inhibition, hits mostly inhibitors; hit rate 3.5% among 310,000; AID 1490;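 note: the enzyme is Sfp with the accession as filed and its product quenches rhodamine fluorescence; 0% = enzyme reaction without inhibitor and -100% = no enzyme wells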
#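 Step 1, compound plus 15 nM Sfp-PPTase, 15 min, room temperature. Step 2, add rhodamine-CoA (5 uM) and BHQ-2-YbbR (12.5 uM). Step 3, read 525/598 nm fluorescence at 0 and 30 min.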
# PINK1 modulator = changes PINK1 expression. PINK1 immunofluorescence, high-content cytometry, 24 h. Potency, µM (highest dose often 76.6 µM), for inactives: top-dose activation (PINK1 increase), hits mostly activators. hit rate 0.2% among 410,000. AID 624263; active = well fitted activation curve with a large enough effect; inconclusive = small, poorly fitted or top-dose-only effect; cell line not stated here; note: % of control where 0% means no effect; nearly all actives have a fitted effect of over 65% in size
#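 PINK1 protein level read as immunofluorescence by microplate cytometer in a fixed, stained stable cell line after 24 h exposure to five compound concentrations, with CCCP as control.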
# Epigenetic derep = regulators of epigenetic silencing causing reporter derepression in mouse cells; hit rate 0.2% among 280,000; murine LDR cells, GFP reporter derepression, 30 h; AID 1865; Potency, µM (series often up to 53.9 µM), inactives show top-dose GFP activation, most hits filed as activators; note: % of control where 0% means no effect; nearly all actives have a fitted effect of over 60% in size
#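 Readout is the number of GFP-expressing murine LDR cells, counted by cytometry following washing. Cells were treated with compound for 30 h at 37 C; the stably integrated CMV-GFP locus is normally silent.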
# ClpP mod = qHTS Assay for Activators of ClpP. ATP-dependent Clp protease proteolytic subunit (Bacillus subtilis (strain 168)), P80244. purified B. subtilis ClpP, FRET peptide cleavage, 20 min. Potency, µM (highest dose often 57.5 µM), for the others: top-dose activity change, negative = active. hit rate 1.9% among 340,000. AID 651965, 2013; active = well fitted falling curve with a large enough effect; inconclusive = small, poorly fitted or top-dose-only effect; inactive = no such curve, though single readings can be large or run the other way; note: the source files actives as falling curves though it sought activators and does not explain the sign; nearly all actives have a fitted effect of over 65% in size
# Target sequence (P80244 whole entry, looked up): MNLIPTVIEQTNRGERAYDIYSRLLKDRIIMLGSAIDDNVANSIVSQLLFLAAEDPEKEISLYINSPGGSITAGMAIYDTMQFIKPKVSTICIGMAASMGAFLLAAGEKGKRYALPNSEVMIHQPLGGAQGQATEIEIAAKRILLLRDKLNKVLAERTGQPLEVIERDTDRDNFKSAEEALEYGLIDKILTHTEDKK
#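 ClpP 10 microg/mL final, pH 8 Tris/KCl buffer with BSA, glycerol, Tween-20; compound pinned in; FRET-FV substrate; RT 20 min; Ex320/Em430; ΔFRET vs ADEP 5.8 microM, DMSO, no enzyme.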
# RORgamma inh = inhibitors of mouse ROR gamma transcriptional activity | P51450 | Drosophila S2 Gal4-RORgamma UAS-luciferase reporter, 20 h | Potency, µM (series often up to 53.6 µM), for inactives: at the top dose activity change, negative = inhibition, hits mostly inhibitors | hit rate 5.4% among 310,000 | AID 2551; note: % is set by controls: 0 for no effect and ±100 for the full control effect; nearly all actives have a fitted effect of over 60% in size
# Target sequence (P51450 whole entry, looked up, the tested form may be a part): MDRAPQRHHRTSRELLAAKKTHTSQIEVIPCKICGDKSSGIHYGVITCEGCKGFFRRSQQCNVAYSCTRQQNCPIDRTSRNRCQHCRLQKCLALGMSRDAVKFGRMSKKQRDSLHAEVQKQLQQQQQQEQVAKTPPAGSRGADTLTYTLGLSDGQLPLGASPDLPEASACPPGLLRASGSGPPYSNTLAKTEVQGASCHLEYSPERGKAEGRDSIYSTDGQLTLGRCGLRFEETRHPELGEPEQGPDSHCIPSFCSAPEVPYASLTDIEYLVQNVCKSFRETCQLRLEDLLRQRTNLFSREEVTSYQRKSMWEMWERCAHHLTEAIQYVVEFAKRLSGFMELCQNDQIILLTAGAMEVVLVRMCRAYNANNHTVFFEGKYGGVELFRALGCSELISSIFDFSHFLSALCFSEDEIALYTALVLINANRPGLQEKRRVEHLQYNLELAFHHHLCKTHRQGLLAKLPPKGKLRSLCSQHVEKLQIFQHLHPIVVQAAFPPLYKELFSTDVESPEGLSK
#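 Luminescence from a UAS-regulated Photinus luciferase reporter in stably transfected Drosophila Schneider cells is measured; decreased signal marks ROR gamma inhibition. Fusion expression is induced by 700 uM copper sulfate for 20 hr.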
# An asterisk follows results filed as active; ? = inconclusive; / = not tested or not shown; ! = a repeat was not active; [ ] = remark or other dose. A selection: hits, their analogues and other compounds. The true share with any hit is near 8.1%. Unless noted, calls come from the whole dose curve; as a rule, active = well fitted curve in the direction sought with a large enough effect; inconclusive = small, poorly fitted or top-dose-only effect, or another doubt; inactive = no such curve, though single readings can be large; an effect the other way counts as inactive or inconclusive. Potency is the fitted concentration of half-maximal effect.
SMILES,VP16 counter,Sfp PPTase inh,PINK1 modulator,Epigenetic derep,ClpP mod,RORgamma inh
S=c1[nH]nc(Cc2ccc(Br)cc2)n1/N=C/c1ccc(Cl)cc1,1%,14µM*,1%,0%,0%,-37%
CCn1c2ccccc2c2cc(/C=N/NC(=O)c3ccccc3C)ccc21,?,12%,7%,2%,13µM*,?
C/C(=N\NC(=O)COc1ccccc1-c1ccccc1)c1ccccn1,?,10%,1%,?,/,1.1µM*
O=S(=O)(c1cccs1)N1CCN(c2nc(-c3cccs3)nc3ccccc23)CC1,/,/,0%,/,?,/
Cc1ccc(NC(=O)c2c(C(F)(F)F)nn(C)c2SCc2ccc(Cl)cc2)cc1C,-1%,23%,?,-2%,-3%,0.45µM*
COC(=O)c1ccccc1NC(=O)CC(=O)Nc1ccccc1C(=O)OC,-5%,5%,1%,/,?,17%
COC(=O)C(NS(N)(=O)=O)C(C)C (stereo unspecified),5%,8%,/,/,/,-15%
Cc1cc(O)cc(O)c1C(=O)Cc1cscn1,-3%,-9%,0%,1%,28µM*,-7%
COc1cccc2c1C(=O)/C(=C/c1ccc(N(C)C)cc1)C2,/,/,4%,/,-1%,/
COc1cccc(CS(=O)(=O)c2nnnn2-c2ccccc2)c1,-28%,8%,/,0%,/,7.1µM*
O=C(O)c1cc(C(=O)O)cc(-c2ccc(/C=c3/sc4nc5ccccc5n4c3=O)o2)c1,2%,7.1µM*,?,0%,/,1%
COc1ccc2nc(NC(=O)c3ccc([N+](=O)[O-])o3)sc2c1,11µM*,6%,0%,/,0%,?
COc1ccc2c(c1)c(=O)c(S(=O)(=O)c1ccc(C)c(C)c1)cn2CC(=O)Nc1ccccc1,/,/,2%,3%,?,/
CCOC(=O)Cc1cc(C(=O)Nc2ccc(Br)cc2)sc1-c1ccc(C)cc1,/,/,1%,-1%,22µM*,/
O=C(O)c1cc([N+](=O)[O-])c(Sc2nc3ccccc3[nH]2)c([N+](=O)[O-])c1,3%,50µM*,0%,/,1%,?
CC(C)CCNc1nc(Nc2ccccc2)c2cnn(C)c2n1,/,/,4%,-4%,-13%,/
O=[N+]([O-])c1cc(C(F)(F)F)ccc1NCCCCNS(=O)(=O)c1ccc(Cl)cc1,?,-1%,?,0%,2%,13%[10 µM]
COc1cc(OC)cc(-c2cc3nc4c(c(N5CCN(c6ncccn6)CC5)n3n2)CCCC4)c1,1%,-26%,/,0%,35µM*,19%
COc1ccc(CNC(=O)Cc2ccc(NC(=O)N3CCCCc4ccccc43)cc2)cc1,/,/,0%,0%,-2%,/
O=C1Nc2ccccc2SC1c1ccccc1 (stereo unspecified),-8%,17%,2%,/,2%,19%
CC(C)CN1C(=O)c2ccc(C(=O)Nc3ccncc3)cc2C1=O,20µM*,14%,1%[38.3 µM],-2%,-3%,?
COc1cc(C(N)=O)cc(Cl)c1OC,-10%,6%,-2%,-1%,-5%,-27%
CCOC(=O)c1ncc2[nH]c3cccc(OC(C)C)c3c2c1C,?,-12%,/,0%,/,18µM*
Cc1ccc(Nc2n[nH]c(=S)s2)cc1C,/,/,-1%,/,0%,/
COc1ccc(/C=N/NC(=S)Nc2ccccc2)cc1,?,-12%,2%,2%,-2%,7%
SMILES,VP16 counter,Sfp PPTase inh,PINK1 modulator,Epigenetic derep,ClpP mod,RORgamma inh
Cc1cc(C)cc(C(=O)NC(=S)Nc2ccc3c(c2)OCCO3)c1,3.2µM*,9%,0%,0%,3%,?
O=C(/C=C/c1ccccc1)NC(NC(=S)Nc1cccc(O)c1)C(Cl)(Cl)Cl (stereo unspecified),?,1%,?,6%,-2%,8%
COc1cccc(CNC(=O)CCc2c(C)nn(-c3ccc(N4CCCC4)nn3)c2C)c1,/,/,1%,0%,-2%,/
CC(C)CCn1c(=O)c2sccc2n2c(CCCC(=O)NC(C)C)nnc12,/,/,0%,4%,?,/
O=C(NCc1ccccc1)c1ccc(NC(=O)C2CCCCC2)cc1,/,/,5%,/,-1%,/
Clc1ccc(CSc2nnc(-c3ccc4c(c3)OCO4)o2)cc1,10%,50µM*,9%,2%,-1%,35%
CCOc1ccc(-c2nnc(SCC(=O)NCc3ccc(C)cc3)nc2-c2ccc(OCC)cc2)cc1,/,/,1%,9%,1%,/
CCc1ccc(C(=O)C[N+]2(C)CCOCC2)cc1,/,/,/,/,-1%,/
COc1cc(CNC(=O)c2cnc3c(-c4cccc(C)c4)c(C)nn3c2C)cc(OC)c1OC,/,/,2%,1%,-5%,/
O=C(/C=C/c1cccs1)NC(=S)NNC(=O)Cc1cccs1,?,23%,1%,2%,1%,11µM*
O=C(NCC1Cc2cccc(-c3cccnc3)c2O1)c1cc(-c2ccccc2)n[nH]1 (stereo unspecified),/,/,0%,/,/,/
CCOc1cccc(CN2CCC(n3cc(C(=O)N4CCCCC4)nn3)CC2)c1O,/,/,-1%,/,/,/
CN(Cc1ccccc1)Cc1cc(=O)oc2ccccc12,/,/,2%,/,-8%,/
COc1ccc2nc(NC(=O)c3ccccc3[N+](=O)[O-])sc2c1,-18%,-7%,8%,/,-1%,0%
CCOC(=O)c1c(/N=C/c2cccc([N+](=O)[O-])c2O)sc2c1CCC2,-10%,18µM*,2%,0%,-2%,-1%
CCN(CC(=O)Nc1ccc(N2CCOCC2)cc1)Cc1nc2ccccc2c(=O)[nH]1,13µM*,?,-2%,-2%,-4%,4µM*
CCN(Cc1cc(=O)n2cc(Cl)c(C)c(Cl)c2n1)Cc1nc2ccccc2c(=O)[nH]1,?,-8%,0%,0%,/,13µM*
Cc1cc2ncc(-c3cccs3)nc2cc1C,?,6%,0%,/,5%,10µM*
Cc1cccc(NC(=O)c2sc(-n3nc(C)c(Cc4ccc5c(c4)OCO5)c3C)nc2C)c1C,/,/,-1%,2%,-17%,/
COc1ccccc1C(=O)N(Cc1nc(-c2cccc(C)c2)no1)C(C)C,/,/,3%,-1%,-1%,/
